# Compound activity as filed in PubChem BioAssay.
# A selection: hits, their analogues and other compounds. The true share with any hit is near 3.4%.
# FBW7 activator – activators of human E3 ligase FBW7 | normalized activity (activation), % at 26.1 µM | AlphaScreen FBW7–phospho-cyclin E peptide binding, activator screen | Q969H0 | 0.13% of 650,000 active; in the data active means normalized activity above about 1.9%;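 further: purified mutant Fbw7 with reduced substrate affinity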
# Target sequence (Q969H0 whole entry, looked up): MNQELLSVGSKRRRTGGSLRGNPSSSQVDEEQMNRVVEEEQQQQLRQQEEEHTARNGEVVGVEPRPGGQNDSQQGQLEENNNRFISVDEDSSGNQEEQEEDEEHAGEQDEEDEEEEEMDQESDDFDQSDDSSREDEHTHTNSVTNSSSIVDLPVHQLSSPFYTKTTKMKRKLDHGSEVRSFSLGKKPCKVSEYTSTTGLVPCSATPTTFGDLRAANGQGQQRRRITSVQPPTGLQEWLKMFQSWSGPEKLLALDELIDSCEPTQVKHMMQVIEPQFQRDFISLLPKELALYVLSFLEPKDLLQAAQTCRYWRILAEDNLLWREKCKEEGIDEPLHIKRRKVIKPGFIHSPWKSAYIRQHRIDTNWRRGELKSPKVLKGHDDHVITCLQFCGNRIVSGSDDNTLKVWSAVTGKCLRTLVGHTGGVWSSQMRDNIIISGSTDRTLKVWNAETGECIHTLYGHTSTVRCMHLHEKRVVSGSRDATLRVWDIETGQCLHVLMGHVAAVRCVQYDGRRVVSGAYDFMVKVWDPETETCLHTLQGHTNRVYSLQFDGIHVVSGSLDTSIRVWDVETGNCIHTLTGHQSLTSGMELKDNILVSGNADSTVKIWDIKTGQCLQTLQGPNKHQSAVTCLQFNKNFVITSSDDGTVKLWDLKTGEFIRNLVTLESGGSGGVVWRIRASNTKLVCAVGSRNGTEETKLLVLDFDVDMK
# TEAD-YAP inh – TEAD-YAP interaction inhibition; 1.4% of 640,000 active; AID 1259422; inhibition, % at 9.12 µM; HEK-TIYL cells, TEAD-Gal4/YAP UAS-luciferase luminescence; in the data active means inhibition above about 32%
# GPR151 ag – activators of human GPR151; 1% of 650,000 active; AID 1508602; activation, % at 11.2 µM; Q8TDV0; PathHunter beta-arrestin GPR151 cells, luminescence; in the data active means activation above about 4.9%
# MITF inh – inhibitors of human MITF; AlphaScreen MITF homodimerization, bead proximity signal; inhibition, % at 2.6 µM; 0.91% of 650,000 active; AID 1259374; in the data active means inhibition above about 50%
# Numbers stand for hits; n = inactive; x = not tested or not shown.
SMILES,FBW7 activator,TEAD-YAP inh,GPR151 ag,MITF inh
O=C(N/N=C/c1cccc(Br)c1)c1cccc(F)c1,n,n,n,n
O=C1CCCN1CCCNc1nc(Nc2ccc3ncccc3c2)nc2c1ncn2-c1ccccc1,n,72,n,n
C/C(=N\O)c1oc2ccc3c(C)cc(=O)oc3c2c1C,n,n,n,n
CCn1c2ccccc2c2cc(CN3CCCC(O)C3)ccc21 (stereo not drawn),n,n,n,n
CCN(CC)S(=O)(=O)c1ccc(Cl)c(C(=O)Nc2sc3c(c2C#N)CCC3)c1,n,34,n,n
Nc1ccc2nc(-c3ccc(Cl)cc3)oc2c1,n,n,n,n
c1ccc(-c2ncn(-c3ccc(Nc4cc(-c5cccc(N6CCOCC6)c5)ccn4)cc3)n2)nc1,n,78,n,n
Cc1ccc(-c2cccc3cnc(Nc4ccc(C(=O)N5CCOCC5)cc4)nc23)cn1,n,49,n,n
COc1ccc(C(C)C)cc1-c1cnc2ccc(N[C@H](CO)C(C)C)nn12,n,n,n,n
COCCCNC(=O)/C(C#N)=C/c1cc(C)n(-c2ccccc2)c1C,n,40,n,n
COc1ccc(Cl)cc1C(=O)N1CCN(c2ccccc2OC)CC1,n,54,n,n
COc1ccc(N2C(=O)CC(SCCN)C2=O)cc1 (stereo not drawn),2.5,n,n,n
O=C(O)C(O)C(O)C(O)C(O)C(=O)O (stereo not drawn) (tested in a mixture with another compound),n,x,n,n
Cc1cc(C)n2cc(CN3C(=O)NC4(CCC(C)CC4)C3=O)nc2n1 (stereo not drawn),n,n,n,n
COc1cc(C(=O)N2CCN(Cc3ccccc3F)CC2)cc(OC)c1OC,n,n,n,n
Cc1ccc(NC(=O)c2cc(S(=O)(=O)N3CCOCC3)ccc2F)cc1,n,n,n,n
CC[C@H](C)NC(=O)CCCc1nnc2n(CCC(C)C)c(=O)c3sccc3n12,n,n,n,n
COC(=O)c1ccc(C)c(NS(=O)(=O)c2ccc(Br)cc2)c1,n,44.6,n,n
COc1cccc(/C=N/Nc2ncc(C)c(=O)[nH]2)c1O,n,87,n,86
Cc1ccc(Cl)c(OCCN2CCNCC2)c1,n,n,n,n
O=C(COC(=O)c1ccc([N+](=O)[O-])o1)Nc1cccc(C(F)(F)F)c1,n,n,n,n
O=C(Nc1ccccc1Cl)c1cc([N+](=O)[O-])ccc1Cl,n,36,n,n
O=C(N/N=C/c1cc(Br)ccc1F)c1cccnc1,n,n,n,n
Cn1nc(-c2ccc(F)cc2)cc1C(=O)NCCc1cccs1,n,n,n,n
Cc1ccn2cc(-c3ccccc3Cl)nc2c1,n,71,n,n
SMILES,FBW7 activator,TEAD-YAP inh,GPR151 ag,MITF inh
COc1ccc(-c2nc(NCCCN3CCCC3=O)c3ncn(-c4ccccc4)c3n2)cn1,n,55,n,n
CCOC(=O)C1=C(C)N=c2s/c(=C/c3cc(C)n(-c4ccc(Br)cc4)c3C)c(=O)n2C1c1ccccc1 (stereo not drawn),n,n,n,n
O=C(NCc1cccc(Oc2ccc(F)cc2)c1)c1cccnc1,n,n,n,n
CCCOc1ccc(CSc2n[nH]c(C)n2)cc1,n,82,n,n
CCc1c(C(=O)N/N=C/c2cccc(OC)c2O)nnn1-c1nonc1N,n,74.5,n,n
Cc1[nH]nc2c1C(c1cc(COc3ccc(F)cc3Cl)cs1)C(C#N)=C(N)O2 (stereo not drawn),n,n,n,n
COc1cccc(CN2CCNC(=O)C2CC(=O)N(C)Cc2ccno2)c1 (stereo not drawn),n,n,n,n
CCOC(=O)C1=C(C)N=c2s/c(=C/c3cn(C)c4ccccc34)c(=O)n2C1c1cc(OC)c(OC)cc1Br (stereo not drawn),n,n,n,n
Cc1ccc2nc(-c3cccc(Cl)c3)cn2c1,n,77,n,n
CC(=O)c1ccc(OCC(=O)Nc2nccs2)cc1,n,54.9,n,n
O=C(NC1CCCCCCC1)C(Cl)Cl,n,n,n,n
COc1cccc(CNC(=O)Nc2ccc(-c3cn[nH]c3)cc2N(C)CCO)c1,n,54,n,n
COc1cccc(/C=N/NC(=O)COc2cc(C)ccc2C(C)C)c1O,n,57,n,n
CCCN1C(=O)c2ccc(C(=O)Nc3ccc(O)cc3)cc2C1=O,n,38,n,n
Cc1c(C#N)c(NC(=O)CCl)n(Cc2ccco2)c1C,n,32,n,n
O=C(O)c1cccc2c1NC(c1cccc(Br)c1)C1CC=CC21 (stereo not drawn),n,n,n,n
O=C1C2CCCCC2C(=O)N1c1ccc(Cl)c(C(F)(F)F)c1 (stereo not drawn),n,n,n,n
Cc1cccc2c(=O)nc3n(c12)CC(O)=C3c1nc2ccccc2[nH]1,n,n,n,n
CN(C)c1ccc(C2OCC3(CO2)SC(=O)NC3=O)cc1 (stereo not drawn),4.9,n,n,n
O=C(c1ccccc1)c1cc(Br)ccc1NS(=O)(=O)c1ccc([N+](=O)[O-])cc1,n,n,n,n
Cc1sc2nc(SCC#N)[nH]c(=O)c2c1C,n,46,n,n
Cc1sc(NC(=O)c2ccc(S(=O)(=O)N(C)c3ccccc3)cc2)nc1-c1ccccc1,n,n,n,n
Cc1ccc2c(c1)c(=O)c1ccccc1n2CCCC(=O)Nc1ccc(Br)cc1C,n,n,n,n
CN(C)CCNCCOCCOc1ccccc1-c1ccccc1,n,n,n,n
Oc1ccccc1-c1nnc2n1N=C(c1ccc(F)cc1)CS2,n,n,n,n
SMILES,FBW7 activator,TEAD-YAP inh,GPR151 ag,MITF inh
Clc1ccc(OCCN2CCNCC2)c(Cl)c1,n,n,n,n
CCc1ccc(C2=CC(c3cc(OC)c(OC)c(OC)c3)n3nnnc3N2)cc1 (stereo not drawn),n,56,n,n
CCOc1ccc(C(C)=O)cc1CSc1nnc(Nc2ccccc2)s1,n,34.8,n,n
Cc1[nH]c2ccc(C(=O)NN)cc2c1C,n,38,n,n
CCc1cccc2c1N=C/C2=C\c1c(O)n(Cc2ccccc2)c(=O)[nH]c1=O,n,n,n,n
CCN(CC)CCNc1nc2cc(OC)c(OC)cc2c2nc(-c3ccccc3)nn12,n,54,n,n
CCOc1ccc(NC(=O)c2cc(S(=O)(=O)NCc3ccccc3Cl)ccc2F)cc1,n,44.9,n,n
COC(=O)c1ccc([C@@H]2Nc3ccc(C(C)=O)cc3[C@@H]3C=CC[C@@H]32)cc1,n,n,n,n
C=CCOC(=O)C1=C(C)NC(SCC(=O)Nc2cc(C)ccc2C)=C(C#N)C1c1ccc(O)c(OC)c1 (stereo not drawn),n,n,n,n
O=C(c1ccccc1)N1CCN(c2nc(-c3ccccc3)c3cc(Cl)ccc3n2)CC1,1.9,n,n,n
Cc1cccc(Nc2ncnc3c2cnn3-c2cccc(C)c2)c1,n,n,n,n
COc1ccc(-c2nc(NC3CC3)c3ncn(-c4ccsc4)c3n2)cc1,n,50.1,n,n
COC(=O)CCC(=O)Nc1ccc(-c2nc3ccc(C)cc3s2)cc1,n,72.4,n,n
